# ClpP mod: qHTS Assay for Activators of ClpP. ATP-dependent Clp protease proteolytic subunit (Bacillus subtilis (strain 168)), P80244. purified B. subtilis ClpP, FRET peptide cleavage, 20 min. Potency, µM (top dose mostly 57.5 µM), without a hit: top-dose activity change, negative = active. hit rate 1.9% among 340,000; active = well fitted falling curve with a large enough effect; inconclusive = small, poorly fitted or top-dose-only effect; inactive = no such curve, though single readings can be large or run the other way; also: potency is read from the fitted curve at half-maximal effect; the source files actives as falling curves though it sought activators and does not explain the sign; nearly all actives have a fitted effect of over 65% in size
#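 ClpP 10 microg/mL final, pH 8 Tris/KCl buffer with BSA, glycerol, Tween-20; compound pinned in; FRET-FV substrate; RT 20 min; Ex320/Em430; ΔFRET vs ADEP 5.8 microM, DMSO, no enzyme.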
# Pin1 inhibitor: human Pin1 inhibition; Q13526; Pin1 FP peptide displacement, HiFluor488, 10 min; Potency, µM (series often up to 115 µM), for the others: top-dose activity, negative = inhibition, actives largely listed as inhibitors; hit rate 0.009% among 390,000; AID 504891; active = well fitted inhibition curve with a large enough effect in the polarisation, with a control signal flat, not every such curve was filed as active; inconclusive = small, poorly fitted or top-dose-only effect, or effect the other way, or a change in a side signal; inactive = no such curve, though single readings can be large or run the other way; the % refers to the polarisation; also: potency is read from the fitted curve at half-maximal effect; % is scaled to controls: 0 for no effect and ±100 for the full control effect
# Target sequence (Q13526 whole entry, looked up): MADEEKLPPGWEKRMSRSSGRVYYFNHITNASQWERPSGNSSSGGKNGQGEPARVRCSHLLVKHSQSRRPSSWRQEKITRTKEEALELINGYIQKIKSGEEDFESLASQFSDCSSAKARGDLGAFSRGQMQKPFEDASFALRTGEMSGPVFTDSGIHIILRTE
# a7 integrin act: integrin-mediated muscular dystrophy alleviation activation; alpha7betagal myoblasts, beta-gal FDG fluorescence, 48 h; Potency, µM (top dose mostly 38.3 µM), for the others: at the highest dose activation, actives largely listed as activators; hit rate 0.064% among 350,000; AID 624291;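 also: potency is read from the fitted curve at half-maximal effect; 100% = response of the positive control SU9516; nearly all actives have a fitted effect of over 60% in size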
#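 alpha7betagal+/- myoblasts (passage 13, 250/well) treated 48 h at 37C with compounds at 1:260 dilution of DMSO stock. Lysed, then beta-galactosidase activity read as FDG fluorescence (ex 480/em 540) after 30 min, with pre-read for autofluorescence.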
# IL-2 act: activators of IL-2; hit rate 0.065% among 360,000; activation, % (series mostly up to about 46 µM); IL-2 activation reporter assay, cell-based qHTS; stimulated with anti-CD3/CD4/CD28 beads; in transgenic mouse T cells; in the data active = activation above about 50%; inconclusive = mostly about 30% to 49%; also: 0% is about no effect
#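 Readout is EGFP and DsRed signal by fluorescent plate cytometry after 18 h at 37 degrees C. Transgenic mouse T cells (750/well) received compound for 60 min before bead stimulation (anti-CD3, anti-CD4, anti-CD28); memory T cells served as non-tolerant control.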
# USP2a block: blocks human ubiquitin-specific protease USP2a; AID 463254; hit rate 0.01% among 330,000; USP2 core, Ub-CHOP2 coupled fluorogenic reporter, 485/531; Potency, µM (titrated, usually from 38.3 µM), for inactives: at the top dose activity change, negative = inhibition, actives largely listed as inhibitors; O75604;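 also: potency is read from the fitted curve at half-maximal effect; plate controls were DMSO wells for no effect and full inhibition by NEM control for full effect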
#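 USP2 core (10nM final) preincubated 30min RT with compound in 20mM Tris-HCl pH 8.0, 2mM CaCl2, 2mM beta-mercaptoethanol, 0.05% CHAPS; 25nM Ub-CHOP2 plus 25nM reporter substrate added, fluorescence (Ex485/Em531) read after 60min.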
# PKM2 activator: PKM2 (human) enzyme activation; P14618; hit rate 0.34% among 260,000; Potency, µM (highest dose often 57.5 µM), for the others: top-dose activation, usual class: activators; purified PKM2, Kinase-Glo ATP luminescence, activation; response scale: 0% is enzyme alone, no compound; also: potency is read from the fitted curve at half-maximal effect; % is scaled to controls: 0 for no effect and ±100 for the full control effect; nearly all actives have a fitted effect of over 55% in size
# Target sequence (P14618 whole entry, looked up): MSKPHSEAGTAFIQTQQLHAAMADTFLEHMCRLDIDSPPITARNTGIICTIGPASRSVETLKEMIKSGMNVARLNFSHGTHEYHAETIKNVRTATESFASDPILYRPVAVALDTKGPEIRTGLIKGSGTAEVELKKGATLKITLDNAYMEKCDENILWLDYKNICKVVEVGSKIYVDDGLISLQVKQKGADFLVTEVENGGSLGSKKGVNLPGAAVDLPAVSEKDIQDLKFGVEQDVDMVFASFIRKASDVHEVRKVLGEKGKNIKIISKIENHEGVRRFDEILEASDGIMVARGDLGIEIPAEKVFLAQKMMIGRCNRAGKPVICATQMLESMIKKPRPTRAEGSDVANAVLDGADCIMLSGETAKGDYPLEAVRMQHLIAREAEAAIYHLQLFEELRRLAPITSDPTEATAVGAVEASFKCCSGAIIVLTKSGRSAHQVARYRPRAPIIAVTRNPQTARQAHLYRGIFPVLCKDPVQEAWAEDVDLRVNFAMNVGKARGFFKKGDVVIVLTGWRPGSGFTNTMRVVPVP
#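 Kinase-Glo luminescence reports ATP generated from ADP (0.1 mM) and PEP (0.5 mM) by purified hPK-M2 after 1 h at room temperature, pH 7.2 imidazole buffer; intermediate enzyme activity allows detecting inhibitors and activators.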
# * marks the source's active call; other numbers are inactive results; ? = inconclusive; . = not tested or not shown; ! = not active in a repeat; [ ] = remark or other dose. Rows were chosen to be rich in hits. Some 1.9% of all compounds tested hit in one or more screens of this group. Unless noted, calls follow the shape of the dose curve; as a rule, active = well fitted curve in the direction sought with a large enough effect; inconclusive = small, poorly fitted or top-dose-only effect, or another doubt; inactive = no such curve, though single readings can be large; an effect the other way counts as inactive or inconclusive.
SMILES,ClpP mod,Pin1 inhibitor,a7 integrin act,IL-2 act,USP2a block,PKM2 activator
Cc1cc(N2CCOCC2)nc2ccc(NC(=O)C3CCC(C)CC3)cc12 (stereo unspecified),14.1µM*,-2.9%,0.0%,-5.6,4.8%,1.7%
COc1ccc(-c2nc(CS(=O)CC(=O)NCCc3ccc(C)cc3)c(C)o2)cc1OC (stereo unspecified),3.9%,-0.1%,-26.6%,-3.5,4.1%,.
CCN(Cc1cccs1)c1ncnc2ccc(-c3ccc4c(c3)OCO4)cc12,.,-2.3%,.,.,.,.
CCC(=O)Nc1c(-c2ccc(C)cc2)c(=O)c2ccccc2n1C,.,-8.6%,11.7%,1.0,-0.8%,.
CCN(CC)CCCNc1cc2n(c(=O)n1)CCc1cc(OC)c(OC)cc1-2,25.1µM*,?,7.6%,2.1,1.7%,-3.8%
Cc1ccccc1C(=O)N1CCC(C(=O)N2CCCc3ccccc32)CC1,1.1%,-3.7%,-5.3%,-0.2,0.7%,.
Cn1nnnc1Sc1ncnc2scc(-c3ccccc3C#N)c12,.,6.4%,.,.,.,.
O=C1/C(=C/N(C(=O)c2ccco2)c2ccc(Cl)cc2)Sc2ccccc21,10µM*,14.6%,6.0%,0.3,-0.3%,-2.9%
FC(F)(F)c1cc(-c2ccco2)nc(NCCc2ccccc2)n1,31.6µM*,?,-26.3%,-2.0,1.3%,-5.7%
CN(C)c1ccc(-c2cc[nH]c(=O)c2N)cc1,.,-0.7%,.,.,.,.
CCOC(=O)CCc1cc(F)c(S(=O)(=O)N2CCN(S(=O)(=O)c3ccc4c(c3)OCCO4)CC2)cc1F,.,2.3%,.,.,.,.
CCc1sc(-c2cc3cccc(OC)c3oc2=O)nc1-c1ccccc1,14.1µM*,2.9%,.,.,.,.
O=C(NCCCn1ccnc1)Nc1cccc2ccccc12,31.6µM*,-0.1%,22.1%,-0.6,4.8%,-2.0%
COCCCNc1nc2ccccc2nc1NS(=O)(=O)c1ccc(C)c(C)c1,.,-5.1%,25.2%,5.6,1.3%,-0.8%
CCCCCOC(=O)c1c(N)n(CCOC)c2nc3ccccc3nc12,41.2%,0.6%,-3.0%,-2.3,-0.2%,-2.2%
CC(=O)Nc1ccn(C2OC(C(COC(C)=O)NC(=O)C(Cc3ccccc3)NC(=O)OC(C)(C)C)C(OC(C)=O)C2OC(C)=O)c(=O)n1 (stereo unspecified),.,-0.1%,.,.,.,.
CN(C)c1c(Br)cc(C=O)cc1Br,0.8%,.,.,.,.,.
O=C(COc1ccc(F)cc1)Nc1nnc(-c2ccncc2)s1,25.1µM*,?,10.2%,-2.0,0.5%,-1.7%
O=C(CN1c2ccccc2Sc2ccccc21)NNC(=S)Nc1ccc(Cl)cc1,25.1µM*,21.1%,-23.7%,3.7,-2.2%,0.8%
COc1ccc(-c2nc3ccc(C)cn3c2NCc2ccc3c(c2)OCO3)cc1,?,1.2%,15.1%,1.6,-5.8%,-2.0%
COc1ccc(-c2ccc3ncnc(NCc4cccs4)c3c2)cc1,.,3.2%,.,.,.,.
O=[N+]([O-])c1ccc(NCCCNS(=O)(=O)c2ccc(Cl)cc2)c(Cl)c1,0.9%,-1.3%,-12.4%,-3.9,3.1%,14.1µM*
CC(C)n1c(SCC(=O)Nc2ccccc2)nc2c1c(=O)[nH]c(=O)n2C,0.8%,-1.1%,-1.4%,-0.5,-1.4%,8.91µM*
CCOc1ccc2cc(C#N)c(SCC(=O)OCc3ccccc3)nc2c1,4.1%,34.6%,.,.,.,.
COc1ccc2cc(CN(CCc3ccccc3)Cc3nnnn3CC3CCCO3)c(=O)[nH]c2c1 (stereo unspecified),-26.5%,-0.4%,14.3%,-1.2,-5.0%,-10.0%
SMILES,ClpP mod,Pin1 inhibitor,a7 integrin act,IL-2 act,USP2a block,PKM2 activator
COc1ccc2oc(C(=O)OCC(=O)N3CC(C)OC(C)C3)c(C)c2c1 (stereo unspecified),3.6%,-7.7%,-24.3%,-1.1,-5.5%,1.5%
Cc1ccc(-c2nc3ccccn3c2NCc2ccc3c(c2)OCO3)cc1,31.6µM*,3.5%,-11.2%,3.7,-9.4%,-41.1%
CCOc1ccc2oc(C(=O)N3CCN(Cc4ccccc4)CC3)c(C)c2c1,.,-1.7%,0.9%,2.8,-2.9%,-4.5%
O=C(OCCNc1ncc(C(F)(F)F)cc1Cl)c1ccc(S(=O)(=O)N2CCOCC2)cc1,1.0%,?,-18.0%,3.2,0.9%,20µM*
CCOC(=O)C(CC)Sc1ccc2nnc(-c3ccc(F)cc3)n2n1 (stereo unspecified),-24.1%,-1.3%,.,.,.,.
Cn1cccc1/C=C1\SC(=O)N(c2ccc(O)cc2)C1=O,2.7%,?,12.7%,50.7*,10.9%,5.4%
CCOC(=O)CSc1nnc(-c2ccoc2C)n1-c1ccc(OCC)cc1,-4.1%,-20.1%,4.3%,-3.3,0.0%,39.8µM*
Cn1cc(-c2nc3ccccc3[nH]2)c2ccccc21,28.2µM*,-2.1%,1.1%,-2.0,0.9%,-5.3%
O=C(c1cccc(F)c1)N1CCC(N2CCOCC2)CC1,14.1µM*,-5.1%,26.8%,0.2,4.1%,-14.4%
CC(=O)N1CCc2cc(S(=O)(=O)CCC(=O)O)ccc21,31.6µM*,1.4%,16.6%,-0.1,-1.2%,-0.4%
CCN(CC)c1ccccc1/C=C/[n+]1ccc(CCCCI)c2ccccc21,-1.6%,.,.,.,.,.
COCCNc1nc(N)c([N+](=O)[O-])c(NCC2CCCO2)n1 (stereo unspecified),25.1µM*,1.4%,8.4%,3.4,-1.5%,-8.0%
COc1cc(/C=C(\C#N)C(=O)N2CCOCC2)ccc1OCc1ccccc1,.,-16.6%,-20.7%,0.7,-0.2%,-2.6%
COCCNC(=O)CSc1ccccc1C(=O)NCC1CCCCC1,.,18.9%,-6.9%,-3.0,9.0%,-1.2%
Cc1cccc2nc(-c3ccccc3)nc(N3CCC(O)(c4ccc(Cl)cc4)CC3)c12,14.1µM*,7.1%,14.2%,1.3,2.8%,-1.5%
CC(=O)Nc1ccc(C2Nc3ccccc3C(=O)N2C2CCCCC2)cc1 (stereo unspecified),28.2µM*,-7.5%,-9.7%,-0.5,2.9%,4.4%
Cc1ccc(CSC2=NS(=O)(=O)c3ccccc32)cc1,-1.1%,3.7%,.,.,.,.
CCc1cccc(CC)c1NC(=O)CCS(=O)(=O)c1ccc2c(c1)CCN2C(C)=O,0.1%,-8.6%,.,.,.,.
COc1cc2c3nnc(-c4ccc(F)cc4)c-3cn(Cc3cccc(F)c3)c2cc1OC,-16.1%,?,0.3%,76.4*,9.5%,-2.1%
COc1cc(NS(=O)(=O)c2ccc([N+](=O)[O-])cc2)c2ncccc2c1,.,-9.4%,.,.,.,.
CN1C(=O)NC(c2ccccc2)C2=C1CN(c1cccc(C(F)(F)F)c1)C2=O (stereo unspecified),39.8µM*,?,15.2%,-1.2,-0.1%,-1.0%
CCOc1ccc(CCNC(=O)c2cc3c(-c4ccccc4F)nn(C)c3s2)cc1,-8.6%,8.1%,.,.,.,.
N/C(=N\OC(=O)c1ccc(=O)n(Cc2ccc(Cl)cc2)c1)c1ccccn1,1.1%,1.1%,37.5%,0.4,0.4%,-0.6%

# Screening data deposited in PubChem BioAssay by National Center for Advancing Translational Sciences (NCATS).
